A selection: hits, their analogues and other compounds. The true share with any hit is near 14%.
Pf growth 96h – Primary qHTS for delayed death inhibitors of the malarial parasite plastid, 96 hour incubation; P. falciparum luciferase reporter growth, 96 h; Potency, µM (titrated, usually from 28.7 µM), inactives show top-dose activity change, negative = inhibition, hits mostly inhibitors; 320,000 compounds, 6.9% hits; further: potency means the concentration at half of the fitted maximal effect
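P. falciparum expressing integrated firefly luciferase, in erythrocytes at 2% hematocrit, 0.05% parasitemia, incubated with compounds 96 h at 37 C, 5% CO2. Growth inhibition read as loss of luminescence; two-generation exposure targets delayed-death apicoplast inhibitors.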
Lassa entry inh – qHTS for Inhibitors of binding or entry into cells for Lassa Virus. AID 540256, 2011. 300,000 compounds, 1.2% hits. Lassa virus pseudotype entry inhibition, cell reporter. Potency, µM (top dose mostly 37.9 µM), inactives show at the top dose activity change, negative = inhibition, usual class: inhibitors; calls by dose curve; tested in HEK293 cells; further: potency means the concentration at half of the fitted maximal effect; nearly all actives have a fitted effect of over 50% in size
HCMV antiviral – qHTS Assay for inhibitors of the human cytomegalovirus (HCMV) | AID 1259415, 2018 | HFF cells, HCMV-luciferase reporter, 72 h; hits give low values | 410,000 compounds, 4.5% hits | activity change, negative = inhibition, % at 57.5 µM; in the data active means activity change below about -60%; inconclusive means no clear call, values can overlap the other calls; inactive means above about -39%
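Screen run at 2 compound doses on HFFs infected with reporter HCMV, MOI 1 PFU/cell. Luciferase activity from cell lysates at 72 h post infection gave inhibition relative to buffer-only and Salinomycin wells.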
MARV entry inh – qHTS for inhibitors of binding or entry into cells for Marburg Virus. Marburg virus pseudotyped entry inhibition, cell reporter. Potency, µM (highest dose often 37.8 µM), for inactives: at the highest dose activity change, negative = inhibition, hits mostly inhibitors. 300,000 compounds, 1.8% hits; calls by dose curve; tested in HEK293 cells; further: potency means the concentration at half of the fitted maximal effect
Pf growth 48h – Primary qHTS for delayed death inhibitors of the malarial parasite plastid, 48 hour incubation; AID 504832, 2011; P. falciparum luciferase growth in erythrocytes, 48 h; Potency, µM (top dose mostly 28.7 µM), for inactives: top-dose activity change, negative = inhibition, actives largely listed as inhibitors; 310,000 compounds, 5.9% hits; further: potency means the concentration at half of the fitted maximal effect
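Read-out is firefly luciferase luminescence from an integrated reporter in P. falciparum, so falling signal marks reduced parasite growth. Infected erythrocytes were at 2% hematocrit and 0.1% parasitemia (final) in Albumax-supplemented RPMI 1640.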
HCV inh – qHTS Assay for Inhibitors of Hepatitis C Virus (HCV); Huh7.5.1 HCVcc-Cre infection, luciferase reporter, 44 h; Potency, µM (top dose mostly 41.8 µM), for inactives: top-dose activity change, negative = inhibition, most hits filed as inhibitors; 340,000 compounds, 3.4% hits; AID 651820, 2012; further: potency means the concentration at half of the fitted maximal effect
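Whole-lifecycle infectious HCVcc-Cre system; cells 1,000/well, compound then virus (~0.5 moi) added 4 h after plating, 44 h culture. Luciferase read 15 sec following 15 min substrate incubation, room temp.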
Active calls of the source: *; i = inactive; ? = inconclusive; · = no result shown; [ ] = dose if it differs, or a comment. Unless noted, the call rests on the fitted dose curve; in most records, active means well fitted inhibition curve with a large enough effect; inconclusive means small, poorly fitted or top-dose-only effect, or another doubt; inactive means no such curve, though single readings can be large or run the other way. On the % scale 0 is the no-effect control and ±100 the full control effect.

SMILES	Pf growth 96h	Lassa entry inh	HCMV antiviral	MARV entry inh	Pf growth 48h	HCV inh
C=CCCC(=O)N1CCCC(Cc2cccc(Cl)c2)(C(=O)OCC)C1 (stereo not drawn)	11.7µM*	-17.3%[46.1 µM]	15.3	?	-27.9%	?
Cc1ccc2c(c1)S/C(=C\c1cccc[n+]1C)N2CCO	-8.7%	·	-97.5*	·	3.29µM*	?
CCc1cnc2c(c1SCC(=O)Nc1ccc(C(=O)OC)cc1)c(=O)n(C)c(=O)n2C	·	-0.8%[46.1 µM]	16.0	·	·	·
CCOC(=O)C1=C(c2ccccc2)NC(=S)NC1c1cccc([N+](=O)[O-])c1 (stereo not drawn)	?	-17.0%	12.2	0.9%	-12.1%	?
Cc1ccc(C(=O)Nc2ccc(Cc3ccncc3)cc2)cc1[N+](=O)[O-]	?	?	-39.0	-28.5%	?	?
COc1ccc(C(=O)CC(=O)c2ccc(OC)cc2)cc1	0.0%	1.7%	5.4	22.9%	-3.8%	0.6%
CN(Cc1nc2ccccc2c(=O)[nH]1)C(=O)c1cc(-c2ccc(Br)cc2)nc2ccccc12	·	1.0%	-5.3	-0.3%	·	-18.0%
O=S(=O)(c1ccccc1)c1nnn2c1nc(NC1CCN(Cc3ccccc3)CC1)c1cc(Cl)ccc12	1.3%	·	-15.6	·	0.657µM*	?
CCN(CC)S(=O)(=O)c1ccc2c(c1)N(CC(=O)NCCCN1CCN(c3cc(Cl)ccc3C)CC1)C(=O)CO2	·	?	-74.0*	12.6µM*	·	·
CC(C)(C)S(=O)(=O)/C(C#N)=N/Nc1ccc(Cl)cc1	-7.6%	?	-82.4*	-16.2%[46.1 µM]	?	?
CC(C)[C@]1(c2ccc(Cl)cc2)ON(c2ccccc2C(F)(F)F)C1=O	1.65µM*	·	·	·	1.85µM*	-18.0%
O=C1CC(c2ccco2)CC(O)=C1C=Nc1cc(Cl)ccc1O (stereo not drawn)	?	-2.5%	3.4	12.3%	9.28µM*	-2.5%
COc1ccc(CN2CCSCC2)c(C)c1C	8.28µM*	-1.2%	22.2	16.8%	-2.0%	21.3%
Brc1ccc(-c2csc(/N=C/N3CCCC3)n2)cc1	95.6%	?	-23.2	8.91µM*	222.0%	11.2µM*
O=C1CCCN1CC1CCN(Cc2nc(CC3CC3)no2)CC1	?	?	-16.0	0.5%[46.1 µM]	?	-12.4%
Cc1sc2ncnc(Sc3nnnn3-c3ccc(Cl)cc3)c2c1C	?	20.6µM*	52.8	?	8.28µM*	14.9%
Cc1sc2ncnc(N3CCCCC3)c2c1C	·	-3.0%	?	-7.5%	0.1%	?
O=c1[nH]c2cccnc2n1-c1cccc([N+](=O)[O-])c1	-2.6%	4.4%	-84.5*	13.3%[46.1 µM]	21.4%	18.4%
O=C1CN(C(=O)CSc2nc3ccccc3c(=O)n2Cc2ccc(F)cc2)c2ccccc2N1	2.62µM*	?	-63.5*	?	11.7µM*	?
O=C(Nc1ccc2nn(-c3ccccc3)nc2c1)c1ccc(Br)o1	63.9%	?	-64.8*	?	?	?
Cc1oc(-c2ccc(Cl)cc2)cc1C(=O)NC1CCN(Cc2ccccc2)CC1	?	?	13.9	?	?	?
CN1CCN(CCCNC(=O)c2ccc(Cn3c(=S)[nH]c4ccc(Br)cc4c3=O)cc2)CC1	1.1%	10.0%	18.6	?	?	7.94µM*
CC(C)CCNC(=O)Cn1c(=O)oc2cc(S(=O)(=O)N3CCc4ccccc43)ccc21	11.7µM*	·	?	·	·	-21.7%
COc1cc(Cl)c(C)cc1NC(=O)CSc1ccc(C)cc1	-0.4%	14.1%	50.3	-24.8%	-15.0%	?
CC(=O)C(Sc1ccc2nnc(-c3ccncc3)n2n1)C(C)=O	13.2%	·	-62.4*	·	12.9%	-2.9%
SMILES	Pf growth 96h	Lassa entry inh	HCMV antiviral	MARV entry inh	Pf growth 48h	HCV inh
COc1ccc2oc(-c3ccc(C)c(NC(=O)c4ccc(N5CCOCC5)c([N+](=O)[O-])c4)c3)nc2c1	?	-5.3%	-81.2*	-28.7%	126.2%	-18.9%
COc1ccc(S(=O)(=O)NCCS(=O)(=O)N2CCN(c3ccccc3)CC2)cc1OC	·	4.0%[46.1 µM]	?	·	·	·
Cc1ccc2[nH]c3c(c2c1)CN(C(=O)CN1CCSCC1)CC3	13.1%	·	13.0	0.1%	?	·
O=C(CCCCN1CCCCC1)c1ccc2c(c1)Cc1ccccc1-2	12.6%	·	-18.7	·	5.22µM*	?
Cc1ccc(S(=O)(=O)N2CCN(c3ncnc4scc(-c5ccc(F)cc5)c34)CC2)cc1	-23.8%	-22.6%	-12.4	?	?	?
Cc1ccc(Cn2c(CCC(=O)O)nc3ncccc3c2=O)cc1	-19.9%	-1.3%	-22.4	?	4.5%	29.7%
CCN(CC)S(=O)(=O)c1ccc(C(=O)Nc2ccc(Cc3ccncc3)cc2)cc1	3.9%	?	-86.8*	?	?	3.16µM*
COc1ccc(NC(=O)c2ccc(NC(=O)CCS(=O)(=O)c3cccs3)cc2)cc1Cl	·	-4.9%[46.1 µM]	61.6	?	·	·
COC(=O)c1ccc(N)c(N=CC2=C(O)CC(C)(C)CC2=O)c1	62.1%	10.1%	4.0	-0.1%	24.5%	20.1%
Cc1nc2cc(-c3cccc(F)c3)nn2c(C)c1CCC(=O)NC(C)CCc1ccco1 (stereo not drawn)	10.4µM*	·	·	·	·	-22.5%
CCOC(=O)CSc1nc2cc(OCC)ccc2cc1C#N	·	?	38.3	?	119.1%	-27.4%
O=C(Nc1ccc(S(=O)(=O)N2CCOCC2)cc1)c1ccc([N+](=O)[O-])o1	?	-24.5%	-98.5*	?	10.4µM*	-22.3%
CCOC(=O)CCN1C(=O)[C@@H]2[C@H]3[C@H](O)[C@H](O)CC(=NO[C@@H]4O[C@H](COC(C)=O)[C@@H](OC(C)=O)[C@H](OC(C)=O)[C@@H]4OC(C)=O)[C@H]3CC[C@H]2C1=O	·	·	·	-5.6%[14.2 µM]	·	·
COc1ccc(NC(=O)C(Sc2ccccc2)c2ccccc2)c(OC)c1 (stereo not drawn)	2.62µM*	-22.5%	-28.8	-0.9%	-24.2%	?
COCCn1c(CN(C)Cc2ccccc2)nc2c1c(=O)n(C)c(=O)n2C	5.86µM*	·	-6.4	·	·	?
CNC1=CN(O)C(c2ccccc2)=c2cc(Cl)ccc2=N1	13.5µM*	·	·	·	19µM*	·
CN[C@@H](CO)C(=O)NC[C@H]1O[C@@H](n2cc(C)c(=O)[nH]c2=O)C[C@@H]1O	·	·	21.1	·	·	·

Assay outcomes (PubChem)
